# Experimental data reported in PubChem BioAssay AID504909 (Southern Research Specialized Biocontainment Screening …, 2011).
# Potency and affinity values are given separately. Active and inactive are the calls of the source. A call without a number means that no potency is given here. The rule behind the calls is not given here.
# Experiment: Vero cell cytotoxicity, dose response, cytotoxicity control for M. tuberculosis growth inhibitor project, Vero cells, purified and synthesized compounds, set 5 (AID 504909)
row,SMILES,outcome
1,O=C(CSc1nc2ccccc2c(=O)[nH]1)N1CCOCC1,inactive
2,O=C(CSc1nccc(=O)[nH]1)NC1CCCCC1,inactive
3,NC[C@H]1O[C@H](O[C@H]2[C@H](O)[C@@H](O[C@H]3O[C@H](CO)[C@@H](O)[C@H](N)[C@H]3O)[C@H](N)C[C@@H]2N)[C@H](O)[C@@H](O)[C@@H]1O,inactive
4,O=C(CSc1nc2ccccc2c(=O)[nH]1)NCc1ccc(Cl)cc1,inactive
5,NNC(=O)c1ccncc1,inactive
6,NC(=O)CSc1nc2ccccc2c(=O)[nH]1,inactive
7,Nc1c(C(=O)NC2CCCCC2)nsc1C(=O)OCC(=O)NC1CCCCC1,inactive
8,COC(=O)C(C)Oc1ccc(Cc2ncc(C(F)(F)F)cc2Cl)cc1 (centres undefined),inactive
9,Cc1cc(=O)[nH]c(=S)[nH]1,inactive
10,O=C(CSc1ncccn1)NC1CCCCC1,inactive
11,O=C(CSc1nc2c(c(=O)[nH]1)CCC2)NC1CCCCC1,inactive
12,Cc1ccc(NC(=O)COC(=O)CCc2c[nH]c3ccccc23)cc1[N+](=O)[O-],inactive
13,Cc1nc(SCC(=O)NCCC(C)C)[nH]c(=O)c1C,inactive
14,Cc1nc(SCC(=O)NC2CCCCC2)[nH]c(=O)c1C,inactive
15,COc1ccc(NC(=O)CSc2nc3ccccc3c(=O)[nH]2)cc1,inactive
16,CC(C)NC(=O)CSc1nc2ccccc2c(=O)[nH]1,inactive
17,CN1CCC(NC(=O)CSc2nc3ccccc3c(=O)[nH]2)CC1,inactive
18,Cc1cc(=O)[nH]c(SCC(=O)NC2CCCCC2)n1,inactive
19,CC(C)CCNC(=O)CSc1nc2c(c(=O)[nH]1)CCC2,inactive
